Experimental data: PubChem BioAssay AID1117361 (Southern Research Institute, 2015)
In all, about 3,600 compounds went through this assay and about 900 (25%) were called active. The rule behind the calls is not given here. Only a sample is shown. Entries with a potency or affinity are not part of this list.

Each compound was assayed against Protein Tat (Human immunodeficiency virus type 1 group M subtype B (isolate HXB2)) (UniProt P04608) (assay: inhibitors of Tat binding to TAR RNA, dose response, counter-screen for Vif-APOBEC3G degradation inhibitor project, biochemical, fluorescence polarization, FAM-labeled TAR RNA (AID 1117361)). Conditions: outcome: dose series up to 100 µM unless noted; series mostly up to 100 µM.
With `CCC(=O)Nc1cccc(Oc2nc(C)cc(C)c2C#N)c1` the outcome was “inactive”. For `Clc1ncnc2scc(-c3ccccc3)c12`, the outcome was “inactive”. With `Cc1nn(Cc2ccccc2)c(C)c1NC(=O)c1cc(-c2ccc3c(c2)OCO3)on1` the outcome was “inactive”. For `O=C(OCc1ccc(Cl)cc1)c1cnccn1`, the outcome was “inactive”. `NNC(=O)CCN1CCN(C(c2ccccc2)c2ccccc2)CC1` was tested, and the outcome was “inactive”. In the case of `O=C(CN1CCN(c2nc(-c3ccccc3)cs2)CC1)Nc1ccc2c(c1)OCO2`, the outcome is reported as “inactive”. In the case of `Cc1ccccc1CS(=O)(=O)CCC(=O)NCCN1CCN(c2cccc(Cl)c2)CC1`, the outcome is reported as “inactive”. For `CCOC(=O)CSc1ncnc2c1cnn2-c1ccc(C)cc1`, the outcome was “inactive”. For `COc1ccc(-n2nnnc2-c2ccccc2)cc1`, the outcome was “inactive”. In the case of `COc1cnc(SCc2c(Cl)cccc2Cl)nc1Cl`, the outcome is reported as “inactive”. `Clc1c(-c2nnc3n2CCC3)sc2ccccc12` was tested, and the outcome was “inactive”. `CC(NC(=O)CSc1nnc2n1CCCCC2)c1ccccc1Cl` (centres undefined) was tested, and the outcome was “inactive”. For `Cc1cc2cc3c(=O)[nH]c(=O)nc-3n(CC(O)C(O)C(O)CO)c2cc1C` (centres undefined), the outcome was “inactive”. In the case of `CCCn1nc(NC(=O)c2ccccn2)c2cc3cc(C)ccc3nc21`, the outcome is reported as “inactive”. For `O=C1COc2ccc(C(=O)CSc3nnc(-c4cccs4)n3Cc3ccccc3)cc2N1`, the outcome was “inactive”. For `COc1cc2ccccc2cc1C(=O)N1CCN(c2ccccc2O)CC1`, the outcome was “inactive”. In the case of `CCOCCNC(=O)c1ccccc1C(=O)NCCOCC`, the outcome is reported as “inactive”. With `COc1ccc(Oc2nc(C)cc(C)c2C#N)cc1` the outcome was “inactive”. In the case of `COC(=O)COn1c(-n2nc(C)cc2C)nc2ccccc2c1=O`, the outcome is reported as “inactive”. With `Cc1ccc(S(=O)(=O)n2ccc(=O)[nH]2)cc1` the outcome was “inactive”. `CCN(CC)C(=O)c1sc(NC(=O)c2ccc3c(c2)OCO3)c(C#N)c1C` was tested, and the outcome was “inactive”. `CCOC(=O)c1c(NC(=O)c2cc(CC(C)C)on2)sc(C(C)=O)c1C` was tested, and the outcome was “inactive”. `O=C(COC(=O)C12CC3CC(CC(Br)(C3)C1)C2)Nc1ccc2[nH]c(=O)[nH]c2c1` was tested, and the outcome was “inactive”. With `COc1cc(CC(=O)NCC(C)(C)N2CCOCC2)cc(OC)c1OC` the outcome was “inactive”. For `CCC(Sc1nc(-c2ccccc2)cc(=O)[nH]1)C(=O)O` (centres undefined), the outcome was “inactive”. For `N#C/C=C\Oc1ccc(Cl)cc1N`, the outcome was “inactive”. For `COc1ccccc1OCCOc1ccccc1/C=N/n1cnnc1`, the outcome was “inactive”. For `Cc1c(C(=O)N2CCN(c3ccccc3F)CC2)sc2nc(-c3ccccc3)cn12`, the outcome was “inactive”. In the case of `CN(c1ccc(C(=O)N2CCc3ccccc3C2)cc1)S(C)(=O)=O`, the outcome is reported as “inactive”. For `COc1ccc(C)cc1NC(=O)COC(=O)CCC(=O)c1cccs1`, the outcome was “inactive”. In the case of `CCn1c(N)c(C(=O)NCc2ccc3c(c2)OCO3)sc1=S`, the outcome is reported as “inactive”. With `CCCn1nc2cc(C(=O)NCc3ccc4c(c3)OCO4)ccc2c1OCC` the outcome was “inactive”. In the case of `COC(=O)C1=C(O)/C(=C/c2cccc(OC)c2O)N=C1C`, the outcome is reported as “inactive”. With `COC(=O)C1=C(O)/C(=C\c2ccc(CNC(=O)C(=O)Nc3ccc(C)c(C)c3)o2)N=C1C` the outcome was “inactive”. In the case of `CCOC(=O)c1c(C)c(/C=N/Nc2ccccc2)n(C)c1C`, the outcome is reported as “inactive”. With `CCC(C)Nc1nc2c(c(=O)[nH]c(=O)n2C)n1CCC(C)C` (centres undefined) the outcome was “inactive”. In the case of `COC(=O)c1cn[nH]c1NC(=S)Nc1ccc(C)cc1Cl`, the outcome is reported as “inactive”. In the case of `CCCCNC(=O)C1CCCN(S(=O)(=O)c2ccc(-n3cnnn3)cc2)C1` (centres undefined), the outcome is reported as “inactive”. For `CCN(CC)c1ccc(C2C3CCCCC3(O)CCN2CC(=O)Nc2ccccc2)cc1` (centres undefined), the outcome was “inactive”. For `COc1ccccc1NC(=O)c1cc2ccccc2o/c1=N\O`, the outcome was “inactive”. In the case of `CC1CN(S(=O)(=O)c2cc(C(=O)NCc3ccncc3)ccc2Cl)CC(C)O1` (centres undefined), the outcome is reported as “inactive”. `Cc1ccc(Cn2ccc(NC(=O)c3cc(-c4cccc(Cl)c4)on3)n2)cc1` was tested, and the outcome was “inactive”. With `COc1ccc(NC(=O)C2CCCNC2)cc1OCC(C)C` (centres undefined) the outcome was “inactive”. With `O=c1c2c(nc(NCCO)n1CC1CCCCC1)-c1ccccc1CC21CCCC1` the outcome was “inactive”. For `CC(Sc1nnnn1C)C(=O)Nc1ccccc1-c1ccccc1` (centres undefined), the outcome was “inactive”. In the case of `CCOC(=O)CCC(=O)N1CCNC(=O)C1`, the outcome is reported as “inactive”. For `CCNC(=O)c1ccc(-n2nc(C(F)(F)F)c3c2CCCC3)cc1`, the outcome was “inactive”. In the case of `CS(=O)(=O)c1ccc2nnn(OCC(=O)Nc3cccc(C#N)c3)c2c1`, the outcome is reported as “inactive”. `Cc1cccc2c1NC1(CCCC1)CC2C` (centres undefined) was tested, and the outcome was “inactive”. For `O=C(NCCCN1CCOCC1)C1CC(=O)N(CCc2ccccc2)C1` (centres undefined), the outcome was “inactive”. With `CCN(CC)c1ccc(NC(=O)c2c(C)noc2C)cc1` the outcome was “inactive”. With `O=C(c1ccc2c(c1)[nH]c(=S)n1c3ccccc3nc21)N1CCN(c2cccc(Cl)c2)CC1` the outcome was “inactive”. For `COc1ccc(S(=O)(=O)N2CCC(C(=O)NCc3cccnc3)CC2)cc1Cl`, the outcome was “inactive”. In the case of `COc1cc(NC(=O)c2cc3nc(-c4ccccc4)cc(-c4ccccc4)n3n2)cc(OC)c1OC`, the outcome is reported as “inactive”. `CC(=O)c1cccc(NC(=O)CC2Oc3ccc(C)cc3NC2=O)c1` (centres undefined) was tested, and the outcome was “inactive”. With `O=C(CCNS(=O)(=O)c1ccc(Cl)cc1)NCc1cccnc1` the outcome was “inactive”. `C=C(C)C1CC=C(C)/C(=N\NC(=O)CCC(=O)Nc2ccc(C)c(C)c2)C1` (centres undefined) was tested, and the outcome was “inactive”. With `CC(C)CCNC(=O)Cn1c2c(c(-c3ccccc3Cl)cc1=O)CCC2` the outcome was “inactive”. For `O=c1c2c([nH]c3ccccc13)CCCCCC2`, the outcome was “inactive”. For `FC(F)(F)C1=Nc2cccc3cccc(c23)N1`, the outcome was “inactive”. `CCc1nc(-c2ccc(C)nc2OC)no1` was tested, and the outcome was “inactive”. In the case of `CS(=O)(=O)c1ccc(C(=O)Nc2nc(-c3ccco3)c(-c3ccco3)s2)cc1`, the outcome is reported as “inactive”. For `COc1ccc(NC(=O)CSc2nc3c(cc2C#N)CN(C)CC3)cc1`, the outcome was “inactive”. `O=S(=O)(N1CCOCC1)N1CCCN(S(=O)(=O)N2CCOCC2)CC1` was tested, and the outcome was “inactive”. For `Cc1c(C(=O)N2CCCCC2)nnn1-c1nonc1N`, the outcome was “inactive”. In the case of `CCOC(=O)N1CCC(N2C(=O)c3ccccc3C2Nc2ccccc2)CC1` (centres undefined), the outcome is reported as “inactive”. For `COc1ccc(C(=O)n2nc(-c3ccc(Cl)cc3)nc2N)cc1OC`, the outcome was “inactive”. With `COc1ccc(-c2noc(Cc3ccc(Cl)cc3)n2)cc1OC` the outcome was “inactive”. `Cc1cc(C)c2c(=N)c3ccccc3n(CCCCCCCCn3c4ccccc4c(=N)c4c(C)cc(C)nc43)c2n1` was tested, and the outcome was “inactive”. With `COc1cccc(OC)c1OCCCc1c(C)n[nH]c1C` the outcome was “inactive”. For `O=C(N/C(=C/c1ccc(Cl)cc1)c1nc2ccccc2[nH]1)c1ccco1`, the outcome was “inactive”. For `COc1cccc(C(=O)Nc2nc3ccccc3[nH]2)c1`, the outcome was “inactive”. In the case of `CCN(CC)C(=O)CCNS(=O)(=O)c1ccc(C)cc1`, the outcome is reported as “inactive”. In the case of `Clc1ccc(-c2nnnn2-c2ccc(Cl)c(Cl)c2)cc1Cl`, the outcome is reported as “inactive”. In the case of `CCc1nnc(SCC(=O)NC2CCCCC2)nc1CC`, the outcome is reported as “inactive”. With `Fc1ccc(-c2nnc(Cc3nnc(-c4ccc(F)cc4)o3)o2)cc1` the outcome was “inactive”. With `Cc1ccc2c(c1C)NC(=O)C2(O)CC(=O)c1ccc2c(c1)OCO2` (centres undefined) the outcome was “inactive”. In the case of `O=C(NCc1ccc2c(c1)OCO2)c1cc2ncc(Br)cn2n1`, the outcome is reported as “inactive”. In the case of `CCOc1ccc(N(CC(=O)NCCC2=CCCCC2)S(=O)(=O)c2ccccc2)cc1`, the outcome is reported as “inactive”. With `CCNC(=O)OCC(CC)NC(=O)OCC(C)C` (centres undefined) the outcome was “inactive”. With `Cc1cc(C)cc(-c2nnc(SCC(=O)NCc3cccs3)o2)c1` the outcome was “inactive”. With `CCN(CC)c1ccc(/C=C2\C(=O)N(c3nnc(C)c(=O)[nH]3)N=C2C)cc1` the outcome was “inactive”. For `c1ccc(N2CCN(c3ccc4nncn4n3)CC2)nc1`, the outcome was “inactive”. For `Cc1noc(C)c1C(=O)N1CCN(c2ncccn2)CC1`, the outcome was “inactive”. `CCCCc1ccc(-c2nc(N)n[nH]2)cc1` was tested, and the outcome was “inactive”. `COCCCN1CC23C=CC(O2)C(C(=O)O)C3C1=O` (centres undefined) was tested, and the outcome was “inactive”. In the case of `CC1CCN(c2ccc([N+](=O)[O-])c(SCCO)c2)CC1`, the outcome is reported as “inactive”. With `Cc1ccc(S(=O)(=O)NCCCOC(=O)Nc2ccncc2)cc1` the outcome was “inactive”. In the case of `O=C(C1CCC(CNc2c(N3CCCCC3)c(=O)c2=O)CC1)N1CCN(C2CCCCC2)CC1` (centres undefined), the outcome is reported as “inactive”. In the case of `O=C(CSc1nnnn1-c1ccc2c(c1)CCC2)Nc1ccc2c(c1)OCCO2`, the outcome is reported as “inactive”. `CCOC(=O)c1c(NC(=O)Cn2nnc(-c3ccccc3Cl)n2)sc(C)c1C` was tested, and the outcome was “inactive”. `Cc1cnc(NC(=O)CSc2nnc(CNc3ccc(F)cc3)n2CC2CCCO2)s1` (centres undefined) was tested, and the outcome was “inactive”. In the case of `COc1ccc(OC)c(NC(=O)CSc2nc3ccccc3c(=O)n2CC2CCCO2)c1` (centres undefined), the outcome is reported as “inactive”. For `COC(=O)C1=CN(CC2CCCO2)C=C(C(=O)OC)C1c1ccccc1C(F)(F)F` (centres undefined), the outcome was “inactive”. `Cc1nn(Cc2ccccc2)c(C)c1C(=O)OCC(=O)c1cc(C)n(C2CC2)c1C` was tested, and the outcome was “inactive”. In the case of `[O-]/[N+](=C\C=C\c1ccccc1)c1ccccc1`, the outcome is reported as “inactive”. In the case of `COc1ccc(C2CC(C(F)(F)F)n3nc(C(=O)NCc4c(C)nn(C)c4C)c(Cl)c3N2)cc1` (centres undefined), the outcome is reported as “inactive”. With `O=S1(=O)Nc2c(ccc3cccnc23)-c2ccccc21` the outcome was “inactive”. With `CCN(CC)c1ccc(NC2=C(Cl)C(=O)c3ccccc3C2=O)cc1` the outcome was “inactive”. With `O=C1CSC(c2cccnc2)N1Cc1cccnc1` (centres undefined) the outcome was “inactive”. In the case of `COc1ccc(OCC(=O)O/N=C(\N)Cc2ccc(Cl)cc2)cc1`, the outcome is reported as “inactive”. In the case of `CCOC(=O)CN(C(=O)CSc1nnc(COc2ccc(OC)cc2)n1CC)c1ccccc1`, the outcome is reported as “inactive”. In the case of `Oc1c(C(c2ccccc2)N2CCN(Cc3ccccc3)CC2)sc2ncnn12` (centres undefined), the outcome is reported as “inactive”. In the case of `Fc1ccc(C(CCCn2nnc(-c3cccnc3)n2)c2ccc(F)cc2)cc1`, the outcome is reported as “inactive”. With `Cc1cc(CN2C(=O)c3ccccc3C2=O)cc(N2CCOCC2)c1` the outcome was “inactive”. `Cc1nc2cc(NC(=O)Nc3ccc(N4CCOCC4)cc3)ccc2n1C` was tested, and the outcome was “inactive”. In the case of `Oc1ccccc1/C=N/Nc1nccnc1Cl`, the outcome is reported as “inactive”. For `COc1ccc(/C=C/c2nnc(NC(=O)CSc3ccc(C)cc3)s2)cc1`, the outcome was “inactive [at 50 µM]”. `COC(=O)C(NC(=O)c1ccco1)(Nc1nc(C)cs1)C(F)(F)F` (centres undefined) was tested, and the outcome was “inactive”. `COC(=O)c1ccc(CSc2nc3ccccc3c(=O)n2-c2ccc(OC)c(OC)c2)o1` was tested, and the outcome was “inactive”. In the case of `C=CCN1C(=O)CSc2ccc(C(=O)NCc3ccco3)cc21`, the outcome is reported as “inactive”. `CCn1cc(C(=O)NCc2ccco2)c2cc(OC)c(OC)cc2c1=O` was tested, and the outcome was “inactive”. With `COC(=O)c1cc(OC)c(OC)cc1NC(=O)c1ccco1` the outcome was “inactive”. In the case of `C=CCN1C(=O)c2ccc(C(=O)N3CCN(c4ccccc4OC)CC3)cc2C1=O`, the outcome is reported as “inactive”.
